In PubChem BioAssay (EPA / NIEHS) one finds AC50 and outcome data, which are given here for six molecules.

Molecules are shown by their SMILES. “And” between values parts separate entries of the source, which are not always exact repeats. Equal entries are not always repeated. Inconclusive results are not listed. Where a structure was tested more than once in an assay, its records may differ in their call. The source made the active and inactive calls. Rule for the calls, unless noted: active = hit-call score of the fitted dose curve at least 0.9, where 1 is the maximum; inactive = score below 0.9.

As a reminder, the AC50 is the midpoint of the concentration-response curve, whichever way the signal moves.

Read-out in experiment [1]: Monokine induced gamma interferon (MIG), CXCL9 (gene 4283)
Put plainly: BSK_3C_MIG: BioMAP Diversity Plus: 3C Assay for Monokine induced gamma interferon (MIG) Biomarker Activity (AID 2283021).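 For AC50: MIG protein level measured by immunoassay in the treated endothelial cultures.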 The note with it: primary human endothelial cells (HUVEC); actives raise or lower the signal. In short, it runs like this:
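Primary human umbilical vein endothelial cells in the 3C system were exposed to chemical for 24 h, after which MIG was quantified by ELISA. Activity was fitted bidirectionally against DMSO as negative control and baseline.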

Experiment [2] in a line: BSK_3C_SRB: Viability Assessment in the BioMAP Diversity Plus: 3C Assay (AID 2283023).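 Note: fitted both ways against DMSO so a hit may be signal rise or drop.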 To be noted: primary human endothelial cells (HUVEC). In short, it runs like this:
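Primary human umbilical vein endothelial cells in the 3C system were read 24 h after compound dosing. Total protein was stained with 0.1% sulforhodamine B after 10% TCA fixation and read at 560 nm, with bidirectional fitting against DMSO as baseline.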

Read-out in experiment [3]: Matrix Metallopeptidase 1 (MMP1), MMP1 (gene 4312)
Put plainly: BSK_BE3C_MMP1: BioMAP Diversity Plus: BE3C Assay for Matrix Metallopeptidase 1 (MMP1) Biomarker Activity (AID 2283024). To be noted: primary human bronchial epithelial cells; actives raise or lower the signal. In outline: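 Primary human bronchial epithelial cells were dosed with test chemicals, and MMP1 levels were measured by ELISA 24 h later. Data were fitted bidirectionally against DMSO as the negative control and activity baseline.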

Read-out in experiment [4]: Pselectin, SELP (gene 6403)
Put plainly: BSK_4H_Pselectin: BioMAP Diversity Plus: 4H Assay for Pselectin Biomarker Activity (AID 2283026). The note with it: primary human endothelial cells (HUVEC); actives raise or lower the signal. In outline:
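Primary human umbilical vein endothelial cells were exposed to test chemical for 24 h, then cell-surface P-selectin was quantified by ELISA. Activity was fitted bidirectionally against DMSO as negative control and baseline.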

Experiment [5] in a line: BSK_4H_SRB: Viability Assessment in the BioMAP Diversity Plus: 4H Assay (AID 2283027).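 For AC50: curves fitted both ways versus DMSO so AC50 may be loss or gain.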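 Note: cells exposed to compound for 24 h before staining.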 To be noted: primary human endothelial cells (HUVEC). In short, it runs like this: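 Human umbilical vein endothelial cells were dosed with chemical and, after 24 h, fixed with 10% TCA, stained with 0.1% sulforhodamine B, and read at 560 nm to give total protein as a cytotoxicity measure. Bidirectional fitting relative to DMSO control.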

Experiment [6] is described as follows: BSK_BE3C_SRB: Viability Assessment in the BioMAP Diversity Plus: BE3C Assay (AID 2283028). The note with it: primary human bronchial epithelial cells. In short, it runs like this:
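Human primary bronchial epithelial cells were exposed to test chemicals for 24 h. Total protein in parallel cultures was then measured by staining with 0.1% sulforhodamine B after 10% TCA fixation, with absorbance read at 560 nm. Activity was fitted bidirectionally against DMSO.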

Read-out in experiment [7]: Thrombomodulin, THBD (gene 7056)
Kind of experiment: BSK_3C_Thrombomodulin: BioMAP Diversity Plus: 3C Assay for Thrombomodulin Biomarker Activity (AID 2283029). The note with it: primary human endothelial cells (HUVEC); actives raise or lower the signal. In short, it runs like this: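 Primary human umbilical vein endothelial cells (3C system) were exposed to chemical for 24 h, then thrombomodulin levels were measured by ELISA. Activity was fitted bidirectionally against the DMSO negative control as baseline.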

Read-out in experiment [8]: Urokinase-type plasminogen activator receptor (uPAR), PLAUR (gene 5329)
Put plainly: BSK_4H_uPAR: BioMAP Diversity Plus: 4H Assay for Urokinase-type plasminogen activator receptor (uPAR) Biomarker Activity (AID 2283030). To be noted: primary human endothelial cells (HUVEC); actives raise or lower the signal. In short, it runs like this:
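Primary human umbilical vein endothelial cells were exposed to chemical for 24 h before cell-surface uPAR was quantified by ELISA. Activity was fitted bidirectionally against the DMSO negative control baseline.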

Read-out in experiment [9]: Vascular endothelial growth factor receptor 2 (Homo sapiens) (UniProt P35968)
Kind of experiment: BSK_4H_VEGFRII: BioMAP Diversity Plus: 4H Assay for Vascular endothelial growth factor receptor 2 (VEGFR2) Biomarker Activity (AID 2283031).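 For AC50: cell-surface VEGFR2 protein level quantified by ELISA.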 To be noted: primary human endothelial cells (HUVEC); actives raise or lower the signal. In outline: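 Primary human umbilical vein endothelial cells in the BioMAP 4H system were dosed with test chemical, and 24 h later VEGFRII was measured by ELISA. Activity was fitted bidirectionally against DMSO as negative control and baseline.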

Read-out in experiment [10]: Human Leukocyte Antigen - DR isotype (HLADR), HLA-DRA (gene 3122)
Kind of experiment: BSK_BE3C_HLADR: BioMAP Diversity Plus: BE3C Assay for Human Leukocyte Antigen - DR isotype (HLADR) Biomarker Activity (AID 2283032). To be noted: primary human bronchial epithelial cells; actives raise or lower the signal. In short, it runs like this:
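Human primary bronchial epithelial cells in the BE3C system were exposed to chemicals for 24 h, after which HLA-DR levels were quantified by ELISA. Activity was fitted bidirectionally, gain or loss of signal, against DMSO as negative control and baseline.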

Read-out in experiment [11]: Vascular cell adhesion molecule 1 (VCAM1), VCAM1 (gene 7412)
Put plainly: BSK_4H_VCAM1: BioMAP Diversity Plus: 4H Assay for Vascular cell adhesion molecule 1 (VCAM1) Biomarker Activity (AID 2283033).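 For outcome: cell-surface VCAM-1 protein measured by ELISA.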 The note with it: primary human endothelial cells (HUVEC); actives raise or lower the signal. In outline:
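Primary human umbilical vein endothelial cells were exposed to chemicals for 24 h, after which VCAM-1 was quantified by ELISA. Responses were fitted bidirectionally against DMSO as negative control and activity baseline.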

Read-out in experiment [12]: Interferon-gamma inducible Protein 10 (IP10), CXCL10 (gene 3627)
Kind of experiment: BSK_BE3C_IP10: BioMAP Diversity Plus: BE3C Assay for Interferon-gamma inducible Protein 10 (IP10) Biomarker Activity (AID 2283034). The note with it: primary human bronchial epithelial cells; actives raise or lower the signal. In short, it runs like this:
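Human primary bronchial epithelial cells were exposed to chemicals for 24 hours, after which IP-10 levels were measured by ELISA. Data were fitted bidirectionally against DMSO, which served as the negative control and activity baseline.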

Read-out in experiment [13]: Plasminogen activator inhibitor-1 (PAI1), SERPINE1 (gene 5054)
Put plainly: BSK_BE3C_PAI1: BioMAP Diversity Plus: BE3C Assay for Plasminogen activator inhibitor-1 (PAI1) Biomarker Activity (AID 2283037). To be noted: primary human bronchial epithelial cells; actives raise or lower the signal. In outline: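 Human primary bronchial epithelial cells were exposed to chemical for 24 h, then PAI-1 was quantified by ELISA. Activity was fitted bidirectionally relative to the DMSO negative control baseline.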

Read-out in experiment [14]: urokinase plasminogen activator (uPA), PLAU (gene 5328)
Kind of experiment: BSK_BE3C_uPA: BioMAP Diversity Plus: BE3C Assay for urokinase plasminogen activator (uPA) Biomarker Activity (AID 2283038).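 Note: uPA protein level quantified by ELISA in cell cultures; uPA read one day after compound addition.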 To be noted: primary human bronchial epithelial cells; actives raise or lower the signal. In outline:
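Human primary bronchial epithelial cells were exposed to chemical for 24 h, then uPA levels were measured by ELISA. Responses were fitted bidirectionally against DMSO as negative control and baseline. Parallel SRB staining of total protein gauged overt cytotoxicity.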

Read-out in experiment [15]: Urokinase-type plasminogen activator receptor (uPAR), PLAUR (gene 5329)
Kind of experiment: BSK_BE3C_uPAR: BioMAP Diversity Plus: BE3C Assay for Urokinase-type plasminogen activator receptor (uPAR) Biomarker Activity (AID 2283039).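 Note: cells exposed to compound for one day before measurement.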 The note with it: primary human bronchial epithelial cells; actives raise or lower the signal. In short, it runs like this:
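Primary human bronchial epithelial cells were dosed with chemical and harvested 24 h later; uPAR was quantified by ELISA. Activity was fitted bidirectionally against DMSO as negative control and baseline.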

Read-out in experiment [16]: Interleukin-6 (IL6), IL6 (gene 3569)
Put plainly: BSK_CASM3C_IL6: BioMAP Diversity Plus: CASM3C Assay for Interleukin-6 (IL6) Biomarker Activity for (AID 2283040). The note with it: primary human coronary artery smooth muscle cells; actives raise or lower the signal.

Read-out in experiment [17]: Tissue plasminogen activator (tPA), PLAT (gene 5327)
Put plainly: BSK_BE3C_tPA: BioMAP Diversity Plus: BE3C Assay for Tissue plasminogen activator (tPA) Biomarker Activity (AID 2283041).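 For outcome: tPA level quantified by ELISA one day after compound addition.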 To be noted: primary human bronchial epithelial cells; actives raise or lower the signal. In short, it runs like this:
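Human primary bronchial epithelial cells were dosed with chemical and tPA biomarker levels measured by ELISA 24 hours later. Activity was fitted bidirectionally against DMSO as negative control and baseline.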

The nature of experiment [18]: BSK_3C_Vis: BioMAP Diversity Plus: 3C Assay for Morphology Visualization (AID 2283025).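 Note: fitted both ways so gain or loss versus DMSO counts.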 The note with it: primary human endothelial cells (HUVEC). In short, it runs like this:
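Human umbilical vein endothelial cells in the 3C system were imaged by light microscopy 24 h after chemical dosing to record cell morphology. Activity was fitted bidirectionally against DMSO as negative control and baseline; the endpoint serves as a background control.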

Experiment [19] concerns the target human Vitamin D Receptor (VDR), VDR (gene 7421) (UniProt P11473). Put plainly: ATG_VDR_TRANS: Attagene TRANS-FACTORIAL HepG2 Assay for human Vitamin D Receptor (VDR) (AID 2283022; active = hit-call score of the fitted dose curve at least 0.9, where 1 is the maximum). In short, it runs like this: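 HepG2 cells were transiently transfected with multiple GAL4-UAS reporter units, so signal reflects exogenous chimeric receptor-Gal4 activity. After 24 h compound exposure, reporter mRNA was measured by RT-PCR, fluorescent labelling and capillary electrophoresis, fitted for gain of signal versus DMSO.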

Sequence of human Vitamin D Receptor (VDR), VDR (gene 7421) (P11473 whole entry, looked up, the tested form may be a part): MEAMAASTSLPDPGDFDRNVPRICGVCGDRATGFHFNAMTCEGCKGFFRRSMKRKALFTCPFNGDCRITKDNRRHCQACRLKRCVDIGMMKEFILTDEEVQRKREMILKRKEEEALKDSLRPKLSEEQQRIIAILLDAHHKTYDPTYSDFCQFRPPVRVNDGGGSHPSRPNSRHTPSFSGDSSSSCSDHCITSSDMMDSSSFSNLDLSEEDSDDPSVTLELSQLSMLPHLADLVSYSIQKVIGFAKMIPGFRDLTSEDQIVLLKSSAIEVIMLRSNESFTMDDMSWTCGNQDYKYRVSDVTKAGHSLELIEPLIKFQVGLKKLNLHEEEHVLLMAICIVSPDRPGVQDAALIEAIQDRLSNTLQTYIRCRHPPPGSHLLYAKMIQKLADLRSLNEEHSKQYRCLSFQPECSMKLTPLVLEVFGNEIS

With `OCC(F)(OC(F)(F)C(F)(OC(F)(F)C(F)(F)C(F)(F)F)C(F)(F)F)C(F)(F)F` (centres undefined), the AC50 in [1] was 3.71 µM (active); in experiment [2], 4.48 µM (active) and 3.3 µM (active); in experiment [3] it was 2.54 µM (active); in experiment [4], 4.38 µM (active); in experiment [5], 5.19 µM (active) and 3.7 µM (active); in [7] it was 4.76 µM (active) and 2.31 µM (active). Also, the AC50 in experiment [10] is 5.06 µM (active); in experiment [11] it was 2.41 µM (active); in [12] it was 4.78 µM (active). The outcome in experiment [1], in experiment [3], in experiment [4], in experiment [6], in experiment [8] and in [9] was inactive. The outcome in experiment [10], in experiment [11], in experiment [12], in [13], in [14] and in experiment [15] was inactive. Also, the outcome in experiment [16] and in experiment [17] was inactive.
`C#C[C@]1(O)CC[C@H]2[C@@H]3CCc4cc(O)ccc4[C@H]3CC[C@@]21C`: the outcome in [1], in [3], in [4], in experiment [6], in [7] and in [9] was inactive. The outcome in [10], in experiment [11], in [12], in [13], in experiment [14] and in [15] was inactive. Besides, the result in experiment [16] and in experiment [17] was inactive. The AC50 in experiment [2] was 6.09 µM (active); in experiment [18], 9.8 µM (active); in experiment [5], 3.99 µM (active); in [8], 3.93 µM (active).
Regarding `C[C@]12CC[C@@H]3c4ccc(O)cc4CC[C@H]3[C@@H]1CC[C@@H]2O`, the result in [1], in experiment [19], in [3], in [4], in experiment [6] and in experiment [7] was inactive. For the same molecule, the result in experiment [9], in [10], in experiment [11], in [12], in experiment [13] and in experiment [14] was inactive. Also, the result in experiment [15], in experiment [16] and in [17] was inactive. For the same molecule, the AC50 in experiment [18] is 13.7 µM (active); in experiment [5] it was 12.4 µM (active); in [8], 8.9 µM (active).
As to `O=S(=O)(O)C(F)(F)C(F)(F)OC(F)(F)C(F)(F)F`, the outcome in experiment [1], in [2], in experiment [3], in [4], in [5] and in [6] was inactive. Also, the outcome in experiment [7], in experiment [8], in experiment [9], in [10], in [11] and in experiment [12] was inactive. In addition, the outcome in experiment [13], in experiment [14], in experiment [15], in experiment [16] and in experiment [17] was inactive. Moreover, in experiment [3], the AC50 was 42.9 µM (active).
Turning to `CC(=O)OC(C)(C)C1CC=C(C)CC1` (centres undefined), the outcome in [1], in [3], in experiment [6], in experiment [7], in experiment [13] and in experiment [14] was inactive. The outcome in experiment [15] and in [16] was inactive. Further, the AC50 in [2] was 31.5 µM (active); in experiment [18], 38.9 µM (active); in [4] it was 31.2 µM (active); in experiment [5], 31 µM (active); in experiment [8] it was 30.8 µM (active); in experiment [9], 31.6 µM (active). The AC50 in experiment [10] was 35.4 µM (active); in experiment [11] it was 35 µM (active); in [12] it was 31.5 µM (active); in experiment [17], 27.7 µM (active).
Consider `CCCCCCCCCC(=O)OCC`, for which the result in [1], in [19], in experiment [3], in [6], in experiment [9] and in [10] was inactive. Also, the result in experiment [13], in experiment [14] and in experiment [15] was inactive. Also, the AC50 in [2] was 32 µM (active); in experiment [18], 14.1 µM (active); in experiment [4] it was 30.9 µM (active); in experiment [5], 31.5 µM (active); in [7], 29.7 µM (active); in experiment [8], 20 µM (active). In addition, the AC50 in experiment [11] is 31.7 µM (active); in [12], 20 µM (active); in [16] it was 31.8 µM (active); in [17], 20 µM (active).
